Rows were chosen to be rich in hits. Some 0.15% of all compounds tested hit in one or more screens of this group.
USP2a block: inhibitors of human ubiquitin-specific protease USP2a. O75604. USP2 core, Ub-CHOP2 coupled fluorogenic reporter, 485/531. Potency, µM (series often up to 38.3 µM), without a hit: top-dose activity change, negative = inhibition, hits mostly inhibitors. 330,000 tested, 0.01% active. AID 463254;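 note: plate controls were DMSO wells for no effect and full inhibition by NEM control for full effect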
Target sequence (O75604 whole entry, looked up): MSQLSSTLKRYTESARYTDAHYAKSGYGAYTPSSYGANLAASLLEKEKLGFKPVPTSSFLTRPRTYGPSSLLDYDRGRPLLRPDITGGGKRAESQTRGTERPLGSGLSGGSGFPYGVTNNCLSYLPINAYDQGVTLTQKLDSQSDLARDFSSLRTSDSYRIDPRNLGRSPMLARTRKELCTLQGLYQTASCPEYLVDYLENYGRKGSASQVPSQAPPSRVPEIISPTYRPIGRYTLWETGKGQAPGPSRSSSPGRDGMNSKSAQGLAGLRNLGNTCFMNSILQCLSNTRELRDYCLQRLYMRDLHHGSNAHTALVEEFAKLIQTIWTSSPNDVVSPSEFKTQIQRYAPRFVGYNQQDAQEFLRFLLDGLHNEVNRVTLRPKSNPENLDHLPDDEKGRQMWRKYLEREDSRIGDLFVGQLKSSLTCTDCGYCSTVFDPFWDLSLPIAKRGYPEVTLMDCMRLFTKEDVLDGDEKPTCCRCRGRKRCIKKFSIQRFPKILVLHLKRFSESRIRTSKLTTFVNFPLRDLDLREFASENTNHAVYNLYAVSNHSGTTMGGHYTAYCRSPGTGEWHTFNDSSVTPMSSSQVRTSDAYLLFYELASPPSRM
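USP2 core (10nM final) preincubated 30min RT with compound in 20mM Tris-HCl pH 8.0, 2mM CaCl2, 2mM beta-mercaptoethanol, 0.05% CHAPS; 25nM Ub-CHOP2 plus 25nM reporter substrate added, fluorescence (Ex485/Em531) read after 60min.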
Chronic BCR inh: inhibitors of chronic active B-cell receptor signaling | ABC-DLBCL IkBa-CBG/CBR reporter, luminescence ratio, 4 h | Potency, µM (titrated, usually from 46.1 µM), inactives show at the top dose activity change, negative = inhibition, most hits filed as inhibitors | 340,000 tested, 0.05% active | AID 493014; active = well fitted inhibition curve with a large enough effect in the signal ratio, with a control signal flat, not every such curve was filed as active; inconclusive = small, poorly fitted or top-dose-only effect, or effect the other way, or a change in a side signal; the % refers to the signal ratio;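 note: plate controls were basal doxycycline-induced cells for no effect and cells given 10 µM MG132 for full effect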
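Doxycycline induced both beetle luciferases in TMD8 lymphoma cells; IKK-driven degradation limits the IkappaBalpha-fused green signal, while red luminescence normalises for cell number and nonspecific effects. Compounds tested up to 46 uM, 4 hrs.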
p53 reactivator: restores transcriptional activity of mutant p53; H1299 p53-A138V BP100-luciferase reporter, luminescence, 24 h; Potency, µM (titrated, usually from 92.2 µM), inactives show at the top dose activity change, positive = activation, most hits filed as activators; 320,000 tested, 0.063% active; AID 504706; note: % of control where 0% means no effect; nearly all actives have a fitted effect of over 45% in size
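H1299 (p53-null), stable ts p53-A138V + BP100-Luc; 1000 cells/well, Opti-MEM/10% FBS; cpd 4 pt, 1:5; 24 h, 37 deg C, 5% CO2; detection reagent 10 min RT; luminescence.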
B2AR arrestin: agonists driving beta-arrestin recruitment to human beta2-adrenergic receptor; Potency, µM (highest dose often 46.1 µM), inactives show top-dose activation, most hits filed as activators; beta-arrestin recruitment to beta2AR, cell-based reporter; 330,000 tested, 0.02% active; P07550; AID 492947;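 note: 0% = DMSO controls and full agonism = EC100 isoproterenol or metaproterenol; nearly all actives have a fitted effect of over 65% in size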
Eya2 inh: inhibitors of human Eya2 phosphatase activity. 330,000 tested, 0.006% active. AID 488837. Potency, µM (doses to about 76.9 µM), for inactives: at the top dose activity, negative = inhibition, usual class: inhibitors. recombinant Eya2, OMFP fluorescence dephosphorylation (OMFP is methylfluorescein phosphate). O00167; note: % is set by controls: 0 for no effect and ±100 for the full control effect
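Eya2 (0.2 uM) preincubated 10 min at ambient with compound, then OMFP substrate added at 50 uM; 10 min reaction in 50 mM HEPES pH 7.5, 50 mM NaCl, 5 uM MgCl2, 0.05% BSA, 1 mM DTT. Fluorescence read at Ex 485/Em 525 nm.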
* marks the source's active call; other numbers are inactive results; ? = inconclusive; · = no result shown; [ ] = another dose, or the depositor's remark. Unless noted, calls come from the whole dose curve; as a rule, active = well fitted curve in the direction sought with a large enough effect; inconclusive = small, poorly fitted or top-dose-only effect, or another doubt; inactive = no such curve, though single readings can be large; an effect the other way counts as inactive or inconclusive. Potency is the fitted concentration of half-maximal effect.

SMILES	USP2a block	Chronic BCR inh	p53 reactivator	B2AR arrestin	Eya2 inh
COC(=O)c1ccc(C(=O)OC)c(NC(=O)CSc2cccc[n+]2[O-])c1	-4.7%	?	-28.1%	5.01µM*	1.5%
C(=N\Nc1nc2ccccc2[nH]1)/c1ccccc1	1.3%	?	-1.3%	0.2%	-3.1%
COc1ccc2ccccc2c1/C=N/NC(=S)NCCN1CCOCC1	0.6%	20µM*	2.7%	?	5.6%
O=C(/C=C/Nc1ccc(F)cc1)c1ccco1	0.4%	?	44.7µM*	-0.8%	-2.0%
CC1CCc2c(sc(NC(=O)CSc3ncn[nH]3)c2C#N)C1 (centres undefined)	1.8%	?	-11.5%	-0.5%	-6.0%
COC(=O)c1ccccc1NC(=O)/C=C/c1cc(OC)c(OC)c(OC)c1	-4.2%	16.4µM*	-7.0%	-0.1%	-13.3%
OC[C@H]1O[C@@H](n2cnc3c(NC4CCCCC4)ncnc32)[C@H](O)[C@@H]1O	·	·	·	·	3.2%
O=C1NC(=O)/C(=C/c2ccc(-c3ccc(F)cc3O)o2)S1	·	·	·	·	21.8%
COc1cccc(/C=N/NC(=O)c2[nH]nc3c2CCc2ccccc2-3)c1	0.3%	17.8µM*	9.3%	0.3%	-3.7%
Cc1cc(C)n(-c2nc(NC(C)C)nc(NC(C)C)n2)n1	1.9%	?	4.5%	12.6µM*	7.2%
COC(=O)C1=C(C)NC(C)=C(C(=O)OC)C1c1ccc(N(C)C)cc1	-0.3%	20.6µM*	-7.7%	0.0%	6.9%
c1ccc(C2=Nn3c(nnc3-c3cc(-c4ccccc4)n[nH]3)SC2)cc1	-0.1%	11.6µM*	2.2%	0.3%	9.3%
O=C(NC(=S)Nc1ccccc1Br)C1CCCCC1	-2.6%	10.0%	?	3.1%	-0.8%
COCCNC(=O)/C(C#N)=C/c1ccc(O)cc1	8.6%	-6.3%	11.9%	0.1%	-6.6%
COc1ccc2c(CN(C)c3ccccc3)cc(=O)oc2c1	-0.4%	14.6µM*	5.4%	0.2%	10.1%
CCOC(=O)c1ccc(N2N=C(C)/C(=C/C=C/c3ccco3)C2=O)cc1	-5.2%	?	0.3%	0.1%	-1.4%
CCOc1cc(NC(=O)CCl)c(OCC)cc1NC(=O)CCl	8.5%	14.1µM*	-13.9%	-0.4%	-8.1%
Oc1ccc(-c2cnc(-c3ccc(O)cc3)nc2)cc1	-0.7%	?	14.1µM*	0.2%	-8.9%
COc1ccc(NC(=O)CSC2=Nc3ccccc3C3=NC(CC(=O)NCCc4ccccc4)C(=O)N23)cc1 (centres undefined)	·	16.0%	·	·	·
FC(F)(F)C1=Nc2cccc3cccc(c23)N1	10µM*	9.1%	-7.6%	0.0%	-12.0%
Cc1ccc2nc(-c3ccc(NC(=O)COC(=O)c4ccc(Br)o4)cc3)sc2c1	4.1%	-0.5%	·	-0.2%	4.6%
O=C(CS(=O)(=O)c1cccc2nsnc12)Nc1ccc(F)cc1F	·	8.9%	·	·	·
Cc1ccc(/C(N)=N/OC(=O)c2ccco2)cc1	3.4%	?	17.8µM*	0.1%	-4.5%
CCc1ccc(N=c2c([N+](=O)[O-])nn(-c3ccccc3)n2O)cc1	-1.7%	11.0%	39.8µM*	0.0%	8.6%
CNC1=CC(=O)CC(c2ccccc2)C1 (centres undefined)	0.5%	1.6%	2.6%	-0.1%	18.8%
SMILES	USP2a block	Chronic BCR inh	p53 reactivator	B2AR arrestin	Eya2 inh
C(=C\c1ccccc1)/C=N/Nc1nc2ccccc2[nH]1	0.6%	?	8.91µM*	-0.3%	-6.4%
Cn1c(SCC(=O)N/N=C/C=C/c2ccco2)nc2ccccc21	2.3%	?	5.8%	18.4µM*	-7.5%
COc1ccc(-c2nnc3n2N=C(C)CS3)cc1	3.9%	5.3%	1.5%	-0.4%	-3.2%
CC(C)(C(=O)N[C@H](CO)c1ccccc1)C(=O)N[C@H](CO)c1ccccc1	0.1%	?	3.7%	-1.0%	-1.3%
COc1ccc(Nc2cc3n(c(=O)n2)CCc2cc(OC)c(OC)cc2-3)c(C)c1	-8.4%	17.8µM*	-6.7%	-0.1%	5.2%
Cc1ccc(/C=N/NC(=O)C2CC(=O)N(c3ccccc3)C2)s1 (centres undefined)	2.4%	-0.5%	23.5%	-0.7%	2.9%
